According to the supplement of paper PMC13380429:

These compounds were tested on Vero E6 infected with SARS-CoV-2 (assay: morphology score (similarity to uninfected cells); higher = more like uninfected cells). Conditions: 24 h.

Question: How did the morphology score turn out when C[C@H]1CNCCCN1S(=O)(=O)c1cccc2cncc(F)c12 [ripasudil] (10 µM) was run?
Answer: 0.438

Question: With N#CC(c1ccccc1)(c1ccccc1)c1ccccc1Cl (10 µM) as the compound, how does the morphology score read?
Answer: 0.164

Question: With COc1c(C)cnc(Cn2cnc3c(Cl)nc(N)nc32)c1C (10 µM) as the compound, how does the morphology score read?
Answer: 0.256

Question: With NC(=O)[C@@H](CCC(F)(F)F)N(Cc1ccc(-c2ncon2)cc1F)S(=O)(=O)c1ccc(Cl)cc1 [avagacestat] (10 µM) as the compound, how does the morphology score read?
Answer: 0.0806

Question: For COc1ccc(CNCc2cccc3ccccc23)cc1 (10 µM), which morphology score is on record?
Answer: 0.0641

Question: Which morphology score does the source give for CCN(c1cc(C#CCN2CCOCC2)cc(C(=O)NCc2c(C)cc(C)[nH]c2=O)c1C)[C@H]1CC[C@H](N(C)CCOC)CC1 (10 µM) here?
Answer: 0.163

Question: How did the morphology score turn out when CC(C)C[C@H](NC(=O)CNC(=O)[C@H](Cc1ccc(O)cc1)NC(=O)[C@H](CO)NC(=O)[C@H](Cc1c[nH]c2ccccc12)NC(=O)[C@H](Cc1cnc[nH]1)NC(=O)[C@@H]1CCC(=O)N1)C(=O)N[C@@H](CCCNC(=N)N)C(=O)N1CCC[C@H]1C(=O)NCC(N)=O [gonadorelin] (10 µM) was run?
Answer: -0.182

Question: With COc1cc(Oc2ccnc3cc(OC)c(OC)cc23)ccc1NC(=O)NC(C)c1nccs1 (centres undefined) (10 µM) as the compound, how does the morphology score read?
Answer: 0.332

Question: Which morphology score does the source give for NC(N)=O [urea] (10 µM) here?
Answer: -0.168

Question: COC1=CC(=O)C[C@@H](C)[C@]12Oc1c(Cl)c(OC)cc(OC)c1C2=O [griseofulvin] (10 µM) was tested. Which morphology score did it give?
Answer: 0.0707

Question: Which morphology score does the source give for NC(CO)C(=O)NNCc1ccc(O)c(O)c1O (centres undefined) [benserazide] (10 µM) here?
Answer: -0.102

Question: OC[C@H]1O[C@H](O[C@H]2O[C@H](CO)[C@@H](O)[C@H](O)[C@H]2O)[C@H](O)[C@@H](O)[C@@H]1O [cabaletta] (10 µM) was tested. Which morphology score did it give?
Answer: -0.0856

Question: For Cc1c(C(=O)NC2CCCCC2)sc2nc3ccc(N)cc3n12 (10 µM), which morphology score is on record?
Answer: 0.0842

Question: For NC(=O)c1cn(Cc2c(F)cccc2F)nn1 [rufinamide] (10 µM), which morphology score is on record?
Answer: 0.218

Question: How did the morphology score turn out when O=[N+]([O-])c1ccc2c(c1)S(=O)(=O)C=C2 [stattic] (0.833333 µM) was run?
Answer: 0.148

Question: How did the morphology score turn out when COc1c(C)c2c(c(O)c1C/C=C(\C)CCC(=O)O)C(=O)OC2 [mycophenolic-acid] (10 µM) was run?
Answer: -0.0923

Question: For CCC1(c2ccc(N)cc2)CCC(=O)NC1=O (centres undefined) [aminoglutethimide] (10 µM), which morphology score is on record?
Answer: -0.0825

Question: For N[C@@H]1CONC1=O [cycloserine-(D)] (10 µM), which morphology score is on record?
Answer: 0.0631

Question: Which morphology score does the source give for CNC1CC(N)C(O)C(OC2OC(CO)C(O)C3OC4(OC(C(N)CO)C(O)C(O)C4O)OC23)C1O (centres undefined) [Hygromycin B] (10 µM) here?
Answer: 0.0213

Question: Which morphology score does the source give for Cc1ccc(C(=O)Nc2ccc(Oc3cc4cnn(C)c4cc3-c3cn[nH]c3)c(F)c2)c(=O)n1-c1ccc(F)cc1 (0.833333 µM) here?
Answer: 0.172

Question: For COC(=O)N/N=C/c1c[n+]([O-])c2ccccc2[n+]1[O-] [carbadox] (10 µM), which morphology score is on record?
Answer: 0.227

Question: COc1ccc([C@@H]2CC(=O)c3c(O)cc(O[C@@H]4O[C@H](CO[C@@H]5O[C@@H](C)[C@H](O)[C@@H](O)[C@H]5O)[C@@H](O)[C@H](O)[C@H]4O)cc3O2)cc1O [hesperidin] (10 µM) was tested. Which morphology score did it give?
Answer: -0.132

Question: How did the morphology score turn out when CCC[C@@H]1C[C@@H](C(=O)N[C@@H]([C@H]2O[C@H](SC)[C@H](O)[C@@H](O)[C@H]2O)[C@H](C)Cl)N(C)C1 (10 µM) was run?
Answer: -0.131

Question: For C/C=C/c1cc(OC)c(OC)cc1OC [alpha-asarone] (10 µM), which morphology score is on record?
Answer: 0.0292

Question: With Nc1nc(=O)n([C@H]2C[C@H](O)[C@@H](CO)O2)cc1F [fdcyd] (10 µM) as the compound, how does the morphology score read?
Answer: -0.201

Question: How did the morphology score turn out when COc1ccc2[nH]c(I)c(CCNC(C)=O)c2c1 [2-iodomelatonin] (10 µM) was run?
Answer: 0.0455

Question: CN(C)CCOC(=O)COc1ccc(Cl)cc1 [meclofenoxate] (10 µM) was tested. Which morphology score did it give?
Answer: -0.0664

Question: For NS(=O)(=O)Nc1ncnc(OCCOc2ncc(Br)cn2)c1-c1ccc(Br)cc1 (10 µM), which morphology score is on record?
Answer: 0.0685

Question: Which morphology score does the source give for Cn1cc(/C=C2\C(=O)Nc3cccnc32)c2ccccc21 (10 µM) here?
Answer: -0.0337

Each compound was assayed on Vero E6 infected with SARS-CoV-2 (assay: SARS-CoV-2 infection rate relative to infected DMSO; higher = more infection, active = 60 or less). Conditions: 24 h.

Question: How did the SARS-CoV-2 infection rate turn out when CC(=O)Nc1ccc(S(=O)(=O)Nc2ccc([N+](=O)[O-])cc2)cc1 [sulfanitran] (10 µM) was run?
Answer: 108% (inactive)

Question: With O=C(c1cn(Cc2cncn2Cc2ccc(Br)cc2)cc1-c1cccc2ccccc12)N1CCOCC1 (0.833333 µM) as the compound, how does the SARS-CoV-2 infection rate read?
Answer: 94.5% (inactive)

Question: How did the SARS-CoV-2 infection rate turn out when CC(C)Cc1ccc(C(C)C(=O)NO)cc1 (centres undefined) [ibuproxam] (10 µM) was run?
Answer: 93.5% (inactive)

Question: For O=C1C(=C(O)/C=C/c2ccc(O)cc2)C(=O)[C@@](O)([C@@H]2O[C@H](CO)[C@@H](O)[C@H](O)[C@H]2O)C(=O)[C@H]1[C@@H]1O[C@H](CO)[C@@H](O)[C@H](O)[C@H]1O (10 µM), which SARS-CoV-2 infection rate is on record?
Answer: 104% (inactive)

Question: How did the SARS-CoV-2 infection rate turn out when CC/C=C(\C(=O)N[C@@H]1C(=O)N2C(C(=O)OCOC(=O)C(C)(C)C)=C(COC(N)=O)CS[C@H]12)c1csc(N)n1 [cefcapene-pivoxil] (10 µM) was run?
Answer: 114% (inactive)

Question: How did the SARS-CoV-2 infection rate turn out when CCCCNc1c(C(=O)OCC)c(C)nc2c1cnn2CC [tracazolate] (10 µM) was run?
Answer: 92.5% (inactive)

Question: Which SARS-CoV-2 infection rate does the source give for CCNC(=O)NS(=O)(=O)c1sc(CC(C)C)cc1-c1ccc(Cn2c(-c3ccccc3)nc(OC)c2C=O)cc1 (10 µM) here?
Answer: 97% (inactive)

Question: How did the SARS-CoV-2 infection rate turn out when CC(C)c1ccc(C(=O)N=C(N)N)cc1S(C)(=O)=O [cariporide] (10 µM) was run?
Answer: 101% (inactive)

Question: Oc1ccc(Cl)cc1 [parachlorophenol] (10 µM) was tested. Which SARS-CoV-2 infection rate did it give?
Answer: 98% (inactive)

Question: How did the SARS-CoV-2 infection rate turn out when Cc1c(C)c2c(c(C)c1O)CC[C@@](C)(CCC[C@H](C)CCC[C@H](C)CCCC(C)C)O2 [vitamin-E] (10 µM) was run?
Answer: 117% (inactive)

Question: How did the SARS-CoV-2 infection rate turn out when O=c1cc(-c2ccc(O)c(O)c2)oc2cc(O)cc(O)c12 [luteolin] (10 µM) was run?
Answer: 110% (inactive)

Question: Which SARS-CoV-2 infection rate does the source give for C[C@H]1CNCCCN1S(=O)(=O)c1cccc2cncc(F)c12 [ripasudil] (10 µM) here?
Answer: 112% (inactive)

Question: How did the SARS-CoV-2 infection rate turn out when N#CC(c1ccccc1)(c1ccccc1)c1ccccc1Cl (10 µM) was run?
Answer: 89% (inactive)

Question: With COc1c(C)cnc(Cn2cnc3c(Cl)nc(N)nc32)c1C (10 µM) as the compound, how does the SARS-CoV-2 infection rate read?
Answer: 98.5% (inactive)

Question: With NC(=O)[C@@H](CCC(F)(F)F)N(Cc1ccc(-c2ncon2)cc1F)S(=O)(=O)c1ccc(Cl)cc1 [avagacestat] (10 µM) as the compound, how does the SARS-CoV-2 infection rate read?
Answer: 108% (inactive)

Question: With COc1ccc(CNCc2cccc3ccccc23)cc1 (10 µM) as the compound, how does the SARS-CoV-2 infection rate read?
Answer: 105% (inactive)

Question: With CCN(c1cc(C#CCN2CCOCC2)cc(C(=O)NCc2c(C)cc(C)[nH]c2=O)c1C)[C@H]1CC[C@H](N(C)CCOC)CC1 (10 µM) as the compound, how does the SARS-CoV-2 infection rate read?
Answer: 100% (inactive)

Question: CC(C)C[C@H](NC(=O)CNC(=O)[C@H](Cc1ccc(O)cc1)NC(=O)[C@H](CO)NC(=O)[C@H](Cc1c[nH]c2ccccc12)NC(=O)[C@H](Cc1cnc[nH]1)NC(=O)[C@@H]1CCC(=O)N1)C(=O)N[C@@H](CCCNC(=N)N)C(=O)N1CCC[C@H]1C(=O)NCC(N)=O [gonadorelin] (10 µM) was tested. Which SARS-CoV-2 infection rate did it give?
Answer: 104% (inactive)

Question: For COc1cc(Oc2ccnc3cc(OC)c(OC)cc23)ccc1NC(=O)NC(C)c1nccs1 (centres undefined) (10 µM), which SARS-CoV-2 infection rate is on record?
Answer: 101% (inactive)

Question: NC(N)=O [urea] (10 µM) was tested. Which SARS-CoV-2 infection rate did it give?
Answer: 114% (inactive)

Question: COC1=CC(=O)C[C@@H](C)[C@]12Oc1c(Cl)c(OC)cc(OC)c1C2=O [griseofulvin] (10 µM) was tested. Which SARS-CoV-2 infection rate did it give?
Answer: 104% (inactive)

Question: How did the SARS-CoV-2 infection rate turn out when NC(CO)C(=O)NNCc1ccc(O)c(O)c1O (centres undefined) [benserazide] (10 µM) was run?
Answer: 96.5% (inactive)

Question: For OC[C@H]1O[C@H](O[C@H]2O[C@H](CO)[C@@H](O)[C@H](O)[C@H]2O)[C@H](O)[C@@H](O)[C@@H]1O [cabaletta] (10 µM), which SARS-CoV-2 infection rate is on record?
Answer: 104% (inactive)

Question: With Cc1c(C(=O)NC2CCCCC2)sc2nc3ccc(N)cc3n12 (10 µM) as the compound, how does the SARS-CoV-2 infection rate read?
Answer: 105% (inactive)

Question: Which SARS-CoV-2 infection rate does the source give for NC(=O)c1cn(Cc2c(F)cccc2F)nn1 [rufinamide] (10 µM) here?
Answer: 102% (inactive)

Question: With O=[N+]([O-])c1ccc2c(c1)S(=O)(=O)C=C2 [stattic] (0.833333 µM) as the compound, how does the SARS-CoV-2 infection rate read?
Answer: 100% (inactive)

Question: With COc1c(C)c2c(c(O)c1C/C=C(\C)CCC(=O)O)C(=O)OC2 [mycophenolic-acid] (10 µM) as the compound, how does the SARS-CoV-2 infection rate read?
Answer: 114% (inactive)

Question: Which SARS-CoV-2 infection rate does the source give for CCC1(c2ccc(N)cc2)CCC(=O)NC1=O (centres undefined) [aminoglutethimide] (10 µM) here?
Answer: 110% (inactive)

Question: With N[C@@H]1CONC1=O [cycloserine-(D)] (10 µM) as the compound, how does the SARS-CoV-2 infection rate read?
Answer: 92.5% (inactive)

Question: With CNC1CC(N)C(O)C(OC2OC(CO)C(O)C3OC4(OC(C(N)CO)C(O)C(O)C4O)OC23)C1O (centres undefined) [Hygromycin B] (10 µM) as the compound, how does the SARS-CoV-2 infection rate read?
Answer: 86.5% (inactive)

Question: Which SARS-CoV-2 infection rate does the source give for Cc1ccc(C(=O)Nc2ccc(Oc3cc4cnn(C)c4cc3-c3cn[nH]c3)c(F)c2)c(=O)n1-c1ccc(F)cc1 (0.833333 µM) here?
Answer: 106% (inactive)

Question: How did the SARS-CoV-2 infection rate turn out when COC(=O)N/N=C/c1c[n+]([O-])c2ccccc2[n+]1[O-] [carbadox] (10 µM) was run?
Answer: 85% (inactive)

Question: With COc1ccc([C@@H]2CC(=O)c3c(O)cc(O[C@@H]4O[C@H](CO[C@@H]5O[C@@H](C)[C@H](O)[C@@H](O)[C@H]5O)[C@@H](O)[C@H](O)[C@H]4O)cc3O2)cc1O [hesperidin] (10 µM) as the compound, how does the SARS-CoV-2 infection rate read?
Answer: 108% (inactive)

Question: With CCC[C@@H]1C[C@@H](C(=O)N[C@@H]([C@H]2O[C@H](SC)[C@H](O)[C@@H](O)[C@H]2O)[C@H](C)Cl)N(C)C1 (10 µM) as the compound, how does the SARS-CoV-2 infection rate read?
Answer: 102% (inactive)

Question: Which SARS-CoV-2 infection rate does the source give for C/C=C/c1cc(OC)c(OC)cc1OC [alpha-asarone] (10 µM) here?
Answer: 98.5% (inactive)

Question: With Nc1nc(=O)n([C@H]2C[C@H](O)[C@@H](CO)O2)cc1F [fdcyd] (10 µM) as the compound, how does the SARS-CoV-2 infection rate read?
Answer: 97.5% (inactive)

Question: With COc1ccc2[nH]c(I)c(CCNC(C)=O)c2c1 [2-iodomelatonin] (10 µM) as the compound, how does the SARS-CoV-2 infection rate read?
Answer: 88% (inactive)

Question: How did the SARS-CoV-2 infection rate turn out when CN(C)CCOC(=O)COc1ccc(Cl)cc1 [meclofenoxate] (10 µM) was run?
Answer: 90.5% (inactive)

Question: For NS(=O)(=O)Nc1ncnc(OCCOc2ncc(Br)cn2)c1-c1ccc(Br)cc1 (10 µM), which SARS-CoV-2 infection rate is on record?
Answer: 120% (inactive)

Question: Cn1cc(/C=C2\C(=O)Nc3cccnc32)c2ccccc21 (10 µM) was tested. Which SARS-CoV-2 infection rate did it give?
Answer: 92.5% (inactive)
